According to article PMC5540273 (PLoS ONE, 2017):

What was measured:
Conditions in all cases: concentration: 1 μM, replicates: in singlicate; n = 1
HASPIN = system: T1, HASPIN
T1 construct: gene GSG2

HCK = system: HCK
HIPK1 = system: HIPK1
HIPK2 = system: HIPK2
HIPK3 = system: HIPK3
HIPK4 = system: HIPK4
HPK1 = system: HPK1
HUNK = system: HUNK
ICK = system: ICK
IGF1R = system: IGF1R
IKK-alpha = system: T2, IKK-alpha
T2 construct: gene CHUK

IKK-beta = system: T3, IKK-beta
T3 construct: gene IKBKB

IKK-epsilon = system: T4, IKK-epsilon
T4 construct: gene IKBKE

INSRR = system: INSRR
INSR = system: INSR
IRAK1 = system: IRAK1
IRAK3 = system: IRAK3
IRAK4 = system: IRAK4
ITK = system: ITK
[1] = system: JAK1(JH1domain-catalytic)
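Also: KINOMEscan kinase panel screen.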

Row | Structure (SMILES) | %Inh (HASPIN) | %Inh (HCK) | %Inh (HIPK1) | %Inh (HIPK2) | %Inh (HIPK3) | %Inh (HIPK4) | %Inh (HPK1) | %Inh (HUNK) | %Inh (ICK) | %Inh (IGF1R) | %Inh (IKK-alpha) | %Inh (IKK-beta) | %Inh (IKK-epsilon) | %Inh (INSRR) | %Inh (INSR) | %Inh (IRAK1) | %Inh (IRAK3) | %Inh (IRAK4) | %Inh (ITK) | %Inh [1]
1 | Cc1ccc(C(=O)N2CC[C@@H](O)C2)cc1-n1c(C)cc(OCc2ccc(F)cc2F)c(Br)c1=O | 0% | 66% | 11% | 0% | 0% | 0% | 0% | 0% | 0% | 0% | 0% | 0% | 0% | 0% | 0% | 0% | 0% | 0% | 0% | 0%
2 | c1ccc(-c2cnc3nccnn23)cc1 [AH20685] | 0% | 0% | 0% | 0% | 0% | 0% | 37% | 0% | 0% | 31% | 49% | 1% | 5% | 0% | 24% | 0% | 1% | 8% | 2% | 0%
3 | CCS(=O)(=O)c1ccc(OC)c(Nc2nccc(-c3c(-c4cccc(NC(=O)c5c(F)cccc5F)c4)nn4ncccc34)n2)c1 [GSK326180] | 0% | 77% | 0% | 0% | 1% | 0% | 25% | 22% | 21% | 57% | 27% | 27% | 13% | 21% | 45% | 28% | 1% | 29% | 5% | 20%
4 | C[C@@H](Oc1cc(-n2cnc3cc(-c4ccnc(NCCS(C)(=O)=O)c4)ccc32)sc1C(N)=O)c1ccccc1Cl [GSK907232] | 26% | 34% | 0% | 0% | 7% | 20% | 87% | 0% | 19% | 0% | 2% | 15% | 0% | 2% | 0% | 36% | 0% | 13% | 21% | 0%
5 | COC(=O)Nc1nc2ccc(Oc3ccc(NC(=O)Nc4cc(C(F)(F)F)ccc4F)cc3)cc2n1C.Cl [GW692089] | 50% | 0% | 0% | 3% | 0% | 69% | 0% | 12% | 0% | 0% | 77% | 18% | 0% | 0% | 0% | 18% | 0% | 0% | 0% | 3%
6 | O=C(O)C(F)(F)F.O=C(O)C(F)(F)F.O=c1[nH]ccc2nc(N[C@@H]3CCCNC3)nc(Nc3ccc(S(=O)(=O)N4CCOCC4)cc3)c12 [GSK2177277] | 81% | 92.6% | 83% | 92.9% | 97.2% | 54% | 98.2% | 0% | 88% | 90.8% | 100% | 98.1% | 75% | 99.2% | 97.6% | 99.6% | 22% | 83% | 86% | 99%
7 | Nc1ncc(-c2ccc3nccc(-c4ccncc4)c3c2)cc1S(=O)(=O)N1CCOCC1 [GSK1627798] | 50% | 0% | 37% | 15% | 25% | 76% | 49% | 0% | 36% | 35% | 21% | 9% | 11% | 15% | 35% | 31% | 73% | 16% | 11% | 3%
8 | Cn1cc(-c2[nH]c3cc(NC(=O)[C@H](N)C4CCCCC4)cc4c3c2C=NNC4=O)cn1 | 52% | 96.9% | 88% | 80% | 80% | 89% | 65% | 0% | 0% | 0% | 15% | 10% | 73% | 4% | 0% | 77% | 20% | 93.3% | 34% | 61%
9 | O=C(Nc1cccc(Oc2ccc3nc(NC(=O)C4CC4)cn3n2)c1)c1ccccc1C(F)(F)F | 0% | 69% | 28% | 0% | 0% | 1% | 10% | 0% | 0% | 0% | 0% | 0% | 0% | 0% | 0% | 0% | 5% | 0% | 0% | 8%
10 | O=C(Nc1ccccc1F)NC1CCN(c2ccnc(Nc3ccc(F)cc3)n2)CC1 [GSK1379800] | 9% | 0% | 0% | 0% | 16% | 0% | 34% | 6% | 3% | 10% | 0% | 0% | 22% | 0% | 0% | 24% | 21% | 5% | 0% | 20%
11 | COc1cc2c(cc1OCCN1CCNCC1)ncc1c3ccc(C#N)cc3[nH]c21 | 93.5% | 3% | 95.2% | 99.8% | 91.9% | 54% | 0% | 0% | 48% | 0% | 46% | 32% | 61% | 3% | 0% | 95.7% | 88% | 99.7% | 23% | 0%
12 | Cc1ccc(C(=O)Nc2ccc(Nc3ccnc4cc(-c5nccs5)ccc34)cc2O)cc1.Cl [GW494702] | 82% | 93.4% | 0% | 37% | 1% | 0% | 1% | 30% | 28% | 0% | 20% | 7% | 0% | 1% | 100% | 22% | 2% | 5% | 0% | 0%
13 | CC(=O)Nc1nc2cnc(Nc3cc(NC(=O)c4cccc(C5(C#N)CC5)c4Cl)ccc3C)nc2s1 | 0% | 53% | 27% | 0% | 0% | 6% | 1% | 12% | 0% | 0% | 7% | 6% | 0% | 0% | 0% | 10% | 24% | 21% | 0% | 17%
14 | CCc1ccc(-c2ccc3c(c2)-c2c(cnn2C)S(=O)(=O)N3C)cc1 | 0% | 0% | 0% | 0% | 11% | 8% | 17% | 0% | 4% | 4% | 0% | 7% | 0% | 7% | 0% | 0% | 11% | 0% | 2% | 0%
15 | O=c1[nH]cc(-c2ccc(N3CCOCC3)cc2)c2sc(-c3cn[nH]c3)cc12 [GSK2276055] | 79% | 0% | 97.3% | 97.5% | 99% | 47% | 26% | 11% | 31% | 0% | 0% | 11% | 34% | 0% | 24% | 0% | 0% | 9% | 0% | 24%
16 | Cc1occc1-c1ncc(OC[C@@H](N)Cc2c[nH]c3ccccc23)cc1-c1ccc2[nH]nc(C)c2c1.O=C(O)C(F)(F)F [GSK682037] | 65% | 0% | 0% | 0% | 7% | 35% | 90% | 79% | 0% | 7% | 0% | 0% | 0% | 9% | 9% | 0% | 0% | 0% | 12% | 0%
17 | Cl.c1ccc(-c2ccc3c(Nc4ccc5[nH]ccc5c4)ccnc3c2)nc1 [GW440138] | 23% | 19% | 0% | 0% | 0% | 0% | 10% | 0% | 0% | 40% | 17% | 8% | 19% | 0% | 0% | 28% | 0% | 3% | 0% | 12%
18 | Cn1cc(-c2ccc3c(c2)CCN3C(=O)Cc2cccc(Cl)c2)c2c(N)ncnc21 [GSK2606590] | 2% | 0% | 13% | 0% | 13% | 0% | 47% | 4% | 0% | 0% | 22% | 57% | 78% | 16% | 9% | 0% | 22% | 0% | 19% | 18%
19 | CN(c1ccc(NC(=O)Nc2cc(C(F)(F)F)ccc2F)cc1)c1ccnc(Nc2ccc(S(N)(=O)=O)cc2)n1 [GW809893] | 2% | 98.3% | 59% | 64% | 84% | 99.1% | 99.4% | 15% | 21% | 0% | 82% | 44% | 7% | 13% | 15% | 49% | 51% | 6% | 59% | 95.3%
20 | NCCCC(NC(=O)c1cc(Br)c(-c2ccnc3[nH]ccc23)s1)c1ccccc1.O=C(O)C(F)(F)F.O=C(O)C(F)(F)F (stereo not shown) [GSK1287544] | 95.7% | 0% | 39% | 14% | 62% | 82% | 62% | 0% | 23% | 2% | 48% | 58% | 0% | 1% | 0% | 94.8% | 0% | 7% | 12% | 72%
